Data as given in PubChem BioAssay AID1159580 (chemical genetic matrix, 2015).
The campaign covered roughly 5,500 compounds. About 2,000 (36%) were called active. Not shown: some 18% with an inconclusive outcome. Cut-off read from the data, not from the text of the source: active = normalized growth mostly below about 0.91 (no sharp cut-off); inconclusive = no clear call, values can overlap the other calls; inactive = mostly above about 0.92. The list shows a part of the results.

Assay: chemical genetic growth profiling, strain panel (AID 1159580);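 note: tested at 20 µM; growth read once vehicle control cultures reached saturation at 30 °C; 1 = growth at the plate median or of vehicle wells; lower values mean less growth of the strain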
Settings: S. cerevisiae deletion strains, growth OD

Measured: normalized growth

O=c1cc(-c2ccccc2)oc2cc(O)c(O)cc12
active: locus YAL026C, strain drs2, stronger effect = lower value 0.895 | locus YBR009C, strain hhf1, stronger effect = lower value 0.894 | locus YDR069C, strain doa4, stronger effect = lower value 0.819 | locus YJL164C, strain tpk1, stronger effect = lower value 0.912 | locus YJL166W, strain qcr8, stronger effect = lower value 0.876 | locus YLR262C, strain YPT6 (second series), stronger effect = lower value 0.791 | locus YNL209W, strain ssb2, stronger effect = lower value 0.851 | locus YOR106W, strain vam3, stronger effect = lower value 0.826 | locus YOR270C, strain vph1, stronger effect = lower value 0.773
inactive: locus YAL021C, strain ccr4, stronger effect = lower value 0.934 | locus YAL030W, strain snc1, stronger effect = lower value 0.949 | locus YBL061C, strain skt5, stronger effect = lower value 0.946 | locus YBR023C, strain chs3, stronger effect = lower value 0.973 | locus YBR171W, strain sec66, stronger effect = lower value 0.974 | locus YBR231C, strain swc5, stronger effect = lower value 0.948 | locus YBR279W, strain paf1, stronger effect = lower value 0.945 | locus YCL011C, strain gbp2, stronger effect = lower value 0.943 | locus YCL016C, strain dcc1, stronger effect = lower value 0.948 | locus YCL061C, strain MRC1, stronger effect = lower value 0.979 | locus YCL069W, strain vba3, stronger effect = lower value 0.982 | locus YCR088W, strain abp1, stronger effect = lower value 0.993 | locus YDL005C, strain med2, stronger effect = lower value 0.977 | locus YDL040C, strain nat1, stronger effect = lower value 0.986 | locus YDR001C, strain nth1, stronger effect = lower value 0.981 | locus YDR137W, strain rgp1, stronger effect = lower value 0.856 | locus YDR159W, strain sac3, stronger effect = lower value 0.972 | locus YDR195W, strain ref2 1 | locus YDR297W, strain sur2, stronger effect = lower value 0.952 | locus YDR334W, strain swr1, stronger effect = lower value 0.96 | locus YDR335W, strain msn5, stronger effect = lower value 0.979 | locus YDR392W, strain spt3, stronger effect = lower value 0.979 | locus YEL003W, strain gim4, stronger effect = lower value 0.964 | locus YEL037C, strain rad23, stronger effect = lower value 0.967 | locus YEL061C, strain CIN8 (second series), stronger effect = lower value 0.964 | locus YER015W, strain faa2, stronger effect = lower value 0.946 | locus YER016W, strain bim1, stronger effect = lower value 0.99 | locus YER111C, strain swi4, stronger effect = lower value 0.951 | locus YER155C, strain BEM2 (second series), stronger effect = lower value 0.971 | locus YFR010W, strain ubp6, stronger effect = lower value 0.914 | locus YGL167C, strain pmr1, stronger effect = lower value 0.949 | locus YGL173C, strain kem1, stronger effect = lower value 0.933 | locus YGL227W, strain vid30, stronger effect = lower value 0.973 | locus YGL240W, strain doc1, stronger effect = lower value 0.943 | locus YGL253W, strain hxk2, stronger effect = lower value 0.939 | locus YHR013C, strain ard1, stronger effect = lower value 0.856 | locus YHR027C, strain rpn1, stronger effect = lower value 0.945 | locus YHR030C, strain SLT2, stronger effect = lower value 0.981 | locus YHR079C, strain IRE1, stronger effect = lower value 0.972 | locus YHR142W, strain chs7, stronger effect = lower value 0.941 | locus YJL092W, strain hpr5, stronger effect = lower value 1 | locus YJL095W, strain BCK1 (second series), stronger effect = lower value 0.972 | locus YJL095W, strain BCK1, stronger effect = lower value 0.999 | locus YJL115W, strain asf1, stronger effect = lower value 0.985 | locus YJL129C, strain trk1, stronger effect = lower value 0.912 | locus YJL154C, strain vps35, stronger effect = lower value 0.994 | locus YJL187C, strain SWE1, stronger effect = lower value 0.946 | locus YJR066W, strain TOR1, stronger effect = lower value 0.954 | locus YKL160W, strain elf1, stronger effect = lower value 0.97 | locus YKR026C, strain gcn3, stronger effect = lower value 0.98 | locus YKR091W, strain srl3, stronger effect = lower value 0.983 | locus YLL001W, strain dnm1, stronger effect = lower value 0.975 | locus YLL026W, stronger effect = lower value 1.01 | locus YLL041C, strain sdh2, stronger effect = lower value 0.976 | locus YLR027C, strain aat2, stronger effect = lower value 0.975 | locus YLR113W, strain HOG1, stronger effect = lower value 0.99 | locus YLR221C, strain rsa3, stronger effect = lower value 0.949 | locus YLR258W, strain gsy2, stronger effect = lower value 0.953 | locus YLR320W, strain mms22, stronger effect = lower value 0.97 | locus YLR342W, strain FKS1, stronger effect = lower value 0.936 | locus YLR357W, strain rsc2, stronger effect = lower value 0.903 | locus YLR370C, strain arc18, stronger effect = lower value 0.935 | locus YLR384C, strain iki3, stronger effect = lower value 0.964 | locus YML120C, strain ndi1, stronger effect = lower value 0.951 | locus YMR058W, strain fet3, stronger effect = lower value 0.956 | locus YMR125W, strain sto1, stronger effect = lower value 1.02 | locus YMR129W, stronger effect = lower value 0.972 | locus YMR205C, strain PFK2, stronger effect = lower value 0.955 | locus YMR231W, strain pep5, stronger effect = lower value 0.958 | locus YNL071W, strain lat1, stronger effect = lower value 0.995 | locus YNL183C, strain NPR1, stronger effect = lower value 0.951 | locus YNL248C, strain rpa49, stronger effect = lower value 1.02 | locus YNL322C, strain KRE1 (second series), stronger effect = lower value 0.992 | locus YNR049C, strain mso1, stronger effect = lower value 0.987 | locus YOR001W, strain rrp6, stronger effect = lower value 0.991 | locus YOR070C, strain gyp1, stronger effect = lower value 0.979 | locus YOR080W, strain dia2, stronger effect = lower value 0.976 | locus YOR083W, strain WHI5, stronger effect = lower value 0.961 | locus YOR231W, strain MKK1, stronger effect = lower value 0.996 | locus YOR265W, strain rbl2, stronger effect = lower value 0.95 | locus YOR290C, strain snf2, stronger effect = lower value 0.939 | locus YPL051W, strain arl3, stronger effect = lower value 0.943 | locus YPL078C, strain atp4, stronger effect = lower value 0.986 | locus YPL106C, strain sse1, stronger effect = lower value 0.855 | locus YPL240C, strain hsp82, stronger effect = lower value 0.949 | locus YPL256C, strain CLN2, stronger effect = lower value 0.955
